Test results taken from article PMC4336329 (PLoS ONE, 2015).
The whole screen tested about 310,000 compounds, of which about 2,200 (0.71%) showed an effect of 50% or more. Effects have a minus sign here. Many of the other results were omitted from the sample, so strong results are more common in it than they were.

biological target: human ether-à-go-go-related gene (hERG) potassium channel (human, UniProt Q12809); experiment: primary screen, population patch clamp on CHO cells stably expressing hERG; higher = less effect of the substance
Sequence (Q12809 whole entry, looked up): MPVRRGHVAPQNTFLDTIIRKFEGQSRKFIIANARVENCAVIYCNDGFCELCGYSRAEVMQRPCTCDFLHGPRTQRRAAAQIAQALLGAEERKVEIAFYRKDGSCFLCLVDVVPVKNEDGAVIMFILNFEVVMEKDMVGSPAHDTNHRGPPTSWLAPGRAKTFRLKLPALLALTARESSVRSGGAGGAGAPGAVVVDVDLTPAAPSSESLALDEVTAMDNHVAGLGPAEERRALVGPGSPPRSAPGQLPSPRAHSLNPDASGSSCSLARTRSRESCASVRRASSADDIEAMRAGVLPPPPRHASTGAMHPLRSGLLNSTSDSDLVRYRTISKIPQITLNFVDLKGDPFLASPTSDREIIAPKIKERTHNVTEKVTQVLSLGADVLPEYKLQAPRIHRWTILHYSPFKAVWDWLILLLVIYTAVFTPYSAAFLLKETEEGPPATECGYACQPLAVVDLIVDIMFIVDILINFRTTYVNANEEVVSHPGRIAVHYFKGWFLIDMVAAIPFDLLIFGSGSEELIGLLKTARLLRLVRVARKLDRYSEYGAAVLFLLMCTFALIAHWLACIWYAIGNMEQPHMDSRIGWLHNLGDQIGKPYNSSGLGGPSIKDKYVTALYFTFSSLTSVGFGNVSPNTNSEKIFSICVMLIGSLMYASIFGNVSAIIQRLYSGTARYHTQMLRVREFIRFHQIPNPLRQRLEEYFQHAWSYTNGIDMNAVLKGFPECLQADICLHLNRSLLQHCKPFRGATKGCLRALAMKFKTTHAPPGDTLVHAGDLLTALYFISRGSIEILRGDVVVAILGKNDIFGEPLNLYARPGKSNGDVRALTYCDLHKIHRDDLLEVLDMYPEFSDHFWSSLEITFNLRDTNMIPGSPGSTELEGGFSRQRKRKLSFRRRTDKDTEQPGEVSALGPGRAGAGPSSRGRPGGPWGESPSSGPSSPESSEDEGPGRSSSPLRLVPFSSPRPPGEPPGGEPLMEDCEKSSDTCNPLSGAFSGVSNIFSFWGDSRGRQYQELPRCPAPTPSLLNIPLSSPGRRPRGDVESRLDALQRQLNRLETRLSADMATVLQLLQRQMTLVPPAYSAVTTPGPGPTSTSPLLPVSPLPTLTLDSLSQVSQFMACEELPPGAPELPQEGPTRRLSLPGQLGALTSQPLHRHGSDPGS

| SMILES | hERG current change (%, negative = inhibition) at 1uM [%] |
| --- | --- |
| COc1ccccc1NC(=O)CN1CCN(CC(=O)Nc2ccc(C)c(F)c2)CC1 | -49.1 |
| c1ccc2c(N3CCCC3)nc(-c3ccncc3)nc2c1 | 1.09 |
| COc1ccccc1NC(=O)CSc1nnc(C2CCCCC2)n1-c1ccccc1 | 2.23 |
| Cc1ccc(-c2cc3ccccc3nc2N2CCOCC2)cc1 | 9.78 |
| COc1ccc(OCC(=O)NCCCNC(=O)COc2ccc(OC)cc2)cc1 | 4.68 |
| Cc1c(N=C2NC(=O)/C(=C/c3cccc([N+](=O)[O-])c3)S2)c(=O)n(-c2ccccc2)n1C | 12.1 |
| Cc1cccc(N(C(=O)c2nsc(Cl)c2Cl)C(C(=O)NC2CCCC2)c2ccc(O)cc2)c1C (centres unmarked) | 10.1 |
| CCOc1ccc2nc(C)cc(Nc3ccc4c(c3)OCCO4)c2c1.Cl | -47 |
| COc1cc(OC)cc(C(=O)NNC(=O)c2ccc(S(=O)(=O)N(C)c3ccccc3OC)cc2)c1 | 13.2 |
| CC(C)Oc1ccc(S(=O)(=O)N2CCOCC2)cc1NC(=O)C1=COCCO1 | 11 |
| CCOC(=O)C1(Cc2cccc(OC)c2)CCN(CCO)CC1 | 2.3 |
| C/C=C/c1ccc(OC(C)=O)c(OC)c1 | 8.76 |
| Cc1ccc(C(=O)N/C(=C\c2ccco2)C(=O)NCCCn2ccnc2)cc1 | -64.1 |
| Cc1ccccc1OCC(=O)OCC(=O)c1ccc[nH]1 | 10.2 |
| CCC1(CC)NC(=O)N(CC(=O)OCC(=O)Nc2ccc(C(F)(F)F)cc2)C1=O | 2.71 |
| COc1ccc(C(=O)N2CCN(c3ccc([N+](=O)[O-])c(-n4nc(C)cc4C)c3)CC2)cc1 | -80.6 |
| COc1cc(OC)cc(C(=O)N2CCN(C(=O)COc3ccc4ccccc4c3)CC2)c1 | -4.51 |
| C/C=C1\COC(C(=O)NCc2ccncc2)(C(F)(F)F)C=C1C=C1CCCCC1 (centres unmarked) | 12.8 |
| CC(=O)N1CCC(C(=O)Nc2ccccc2)(N(Cc2ccccc2)C(=O)c2cccnc2)CC1 | 17.6 |
| COc1cccc(/C=C/c2nc3c(cnn3-c3ccccc3)c(=O)[nH]2)c1 | 9.85 |
| Cc1ccc(C(=O)N/C(=C\c2ccc(-c3ccccc3[N+](=O)[O-])o2)C(=O)NCCCN2CCOCC2)cc1 | -11.2 |
| COc1ccc(OCC(=O)N2CCN(C(=O)COc3ccccc3)CC2)cc1 | -24.7 |

| SMILES | hERG current change (%, negative = inhibition) at 1uM [%] |
| --- | --- |
| O=C(COC(=O)CC(c1ccccc1)c1ccccc1)Nc1ccc(F)c(F)c1 | 1.93 |
| Cc1c(CCOC(=O)CC23CC4CC(CC(C4)C2)C3)sc[n+]1CC(=O)c1ccc(Br)cc1.[Br-] | -63.5 |
| OCCC1CN(Cc2cnc(-c3ccccc3)s2)CCN1Cc1ccccc1 (centres unmarked) | 1.93 |
| Cn1c(=O)c(Nc2ccc(Cl)cc2)c2c3c(cccc31)C(=O)c1ccccc1-2 | 14.9 |
| CC1(c2ccc(OC(F)F)cc2)NC(=O)N(CC(=O)Nc2ccc(OC(F)F)cc2)C1=O (centres unmarked) | -100 |
| Br.N=c1n(CCN2CCOCC2)c2ccccc2n1Cc1ccccc1Br | -51.7 |
| CC(=O)N(c1ccccc1C)S(=O)(=O)c1ccc(Cl)cc1 | 10 |
| O=C(CCC1COc2ccccc2O1)NCC1COc2ccccc2O1 (centres unmarked) | 6.41 |
| O=C(CNC(=O)/C(=C\c1ccc(F)cc1)NC(=O)c1ccccc1)OCc1ccccc1 | -69 |
| N#CC(C(=O)NCCc1ccccc1)c1nc2ccccc2nc1N1CCCCC1 (centres unmarked) | 4.11 |
| O=C(NCCCn1ccnc1)/C(=C\c1cccnc1)NC(=O)c1ccccc1F | 8 |
| O=C(c1ccc(C(F)(F)F)cc1)C1CCCN(C2CCSCC2)C1 (centres unmarked) | -64.4 |
| O=C(CCc1ccccc1)N1CCN(c2ccc([N+](=O)[O-])cc2)CC1 | -67.4 |
| Fc1cccc(Cc2noc(CN3CCN(C4CCc5ccccc5C4)CC3)n2)c1 (centres unmarked) | -67.5 |
| CN1CCN(C(=O)c2cnn(-c3ccccc3)c2NC(=O)c2ccccc2Br)CC1 | 15.2 |
| CCN(C(=S)Nc1ccc(OC(F)F)cc1)C1CCCCC1 | -1.82 |
| O=C(O)C1CCC(=O)N1C1c2ccccc2Oc2ccccc21 (centres unmarked) | 7.76 |
| COc1ccc(CN2C3CCCC2CC(NC(=O)Nc2cccc(C)c2)C3)cc1 (centres unmarked) | -71.5 |
| CN(C)CCOc1ccc2c(c1)Sc1ccccc1CC2=O.Cl | -18.3 |
| OC(COCc1cccs1)CN1CCN(c2ccccc2Cl)CC1 (centres unmarked) | -50.8 |
| CSCCCN1CCC(n2nccc2NC(=O)CCCc2ccccc2)CC1 | -28.5 |
| Cn1nccc1NC(=O)NC(=O)c1c(Cl)cccc1Cl | 8.82 |

| SMILES | hERG current change (%, negative = inhibition) at 1uM [%] |
| --- | --- |
| COc1ccc(CCN(C)CC(O)c2ccccc2)cc1OC.O=C(O)C(=O)O (centres unmarked) | 1.76 |
| NC(=O)C1CCCc2c1n(Cc1ccccc1)c1ccccc21 (centres unmarked) | 9.63 |
| Cn1c(=O)cc(OCCCC(=O)Nc2ccc3c(c2)OCCO3)c2ccccc21 | 17.2 |
| CC(=O)c1cccc(NC(=O)C(NC(C)C)c2ccccc2)c1 (centres unmarked) | 10 |
| Cc1ccc2c(CN3CCN(CCO)CC3)cc(=O)oc2c1 | -52.1 |
| COc1ccc(/C=N/NC(=O)c2cc(OC)c(OC)c(OC)c2)cc1CN1CCc2cc(OC)c(OC)cc2C1C (centres unmarked) | -21.9 |
| CCOC(=O)C1(Cc2cccc(OC)c2)CCN(Cc2cccnc2)CC1 | 11.5 |
| CC12CCC(=O)N1C(C(=O)OCC(=O)Nc1cc(S(=O)(=O)N3CCCCC3)ccc1Cl)CS2 (centres unmarked) | 11.1 |
| COc1ccc(N=C(C)C2=C(O)COC2=O)cc1 | 4.93 |
| CC(=O)c1cccc(CN2CCCCC2C(=O)Nc2ccc(Oc3ccccc3)nc2)c1 (centres unmarked) | 0.714 |
| COc1cccc(-c2cc(CC3(O)CCN(CCCc4ccccc4)CC3)on2)c1 | -39.3 |
| O=C(NCc1cccnc1)C12CC3CC(CC(Cl)(C3)C1)C2 | 19 |
| O=C(NNC(=O)C1CCCO1)c1ccc(Br)cc1 (centres unmarked) | 8.75 |
| COc1ccc(CCNC(=O)CN(C2CCCCC2)S(C)(=O)=O)cc1 | 4.21 |
| COc1ccc(/[N+]([O-])=C/c2ccoc2)cc1 | 14 |
| CC[n+]1c(/C=C/C=C/N(C(C)=O)c2ccccc2)sc2cc(OC)ccc21.[I-] | 7.77 |
| COCCNc1c(-c2cc3ccc(C)c(C)c3[nH]c2=O)nc2ccccn12 | -77 |
| C#CCOc1ccc(Br)cc1C(c1c(C)[nH][nH]c1=O)c1c(C)[nH][nH]c1=O | 11.6 |
| Cc1nn(CC(=O)Nc2c(C)n(C)n(-c3ccccc3)c2=O)c(C)c1[N+](=O)[O-] | 8.99 |
| O=S(=O)(Nc1ccc(-c2ccc3nncn3n2)cc1)c1cccc(F)c1 | 14.1 |
| O=C(N/C(=C/c1ccc2c(c1)OCO2)C(=O)N1CCOCC1)c1cccs1 | 9.57 |
| N#Cc1cccc(NC(=O)c2ccc(S(=O)(=O)N3CCOCC3)cc2)c1 | 0.709 |

| SMILES | hERG current change (%, negative = inhibition) at 1uM [%] |
| --- | --- |
| Br.N=c1n(CCN2CCCCC2)c2ccccc2n1CC(=O)c1ccc(Cl)c(Cl)c1 | -14.7 |
| COc1ccc(NC(=S)N2CCNC(=O)C2CC(=O)Nc2cccc(Cl)c2C)cc1 (centres unmarked) | -5.98 |
| Cc1ccccc1NC(=O)CN1CCN(C(=O)c2ccco2)CC1 | 5.5 |
| COc1ccc(-n2c(SCC(=O)Nc3nc(C)cs3)nnc2-c2ccoc2C)cc1 | -85 |
| CCOc1ccc(CN2CCN(CC3=Cc4cccc(OC)c4OC3)CC2CCO)cc1 (centres unmarked) | -71.4 |
| Cc1ccc(N(CC(O)CN(C)C)S(=O)(=O)c2ccccc2)cc1.Cl (centres unmarked) | -62.8 |
| CN(C)CCCN(C(=O)C1=COCCO1)c1nc2ccc(Br)cc2s1.Cl | -25.1 |
| COCCC(=O)N1CCC(Oc2ccc(C(=O)N(C)CCCC3CCCC3)cc2)CC1 | -1.26 |
| Cc1cc(C(=O)NC2CC(C)(C)Cc3c2cnn3-c2ccc(F)cc2)nn1C (centres unmarked) | 5.91 |
| CCN(CC)Cc1ccccc1Sc1ccccc1.O=C(O)/C=C\C(=O)O | -6.63 |
| CCOC(=O)C1(CCc2ccccc2)CCN(Cc2ccc(O)cc2)CC1 | -86.3 |
| Cc1ccc(C2=NN=C(NC(=O)CSc3nnc4c5ccccc5n(C)c4n3)SC2)cc1 | 8.27 |
| O=S(=O)(c1ccc(OCC(O)CN2CCC(Cc3ccccc3)CC2)cc1)N1CCOCC1 (centres unmarked) | -10.3 |
| COc1ccc(OC)c2c1nc1n2CCS1 | 4.74 |
| CCOCCCNC(=O)CN(Cc1ccc(Cl)cc1)S(C)(=O)=O | 8.42 |
| COc1ccc(Nc2nc(N3CCCCC3)nc3ccccc23)c(OC)c1 | -12.1 |
| CCOc1ccc(-c2nc(CN3CCCCC3CCn3cccn3)c(C)o2)cc1 (centres unmarked) | -24.9 |
| CCOc1ccc(CCNC(=O)CN2CCN(Cc3ccccc3F)C2=O)cc1OCC | -0.385 |
| CCN1CCN(c2ccc(S(=O)(=O)N3CCCCC3)cc2NC(=O)c2ccc(F)cc2)CC1 | -16.7 |
| COc1ccc(C(=O)C2CCCN(Cc3cccc(C)n3)C2)c(OC)c1 (centres unmarked) | -58.3 |
